This is an account of results in PubChem BioAssay AID686978 (National Center for Advancing Translational Sciences (NCATS), 2013).

Molecules are shown by their SMILES. Out of some 420,000 compounds screened, about 64,000 (15%) were called active. Roughly 27% stayed inconclusive and do not appear here. The call rests on the fitted dose curve; in most records, active means well fitted inhibition curve with a large enough effect; inconclusive means small, poorly fitted or top-dose-only effect; inactive means flat fitted curve, though single readings scatter. A selection follows. Where a call stands in place of a potency, no number is given.
Potency means the concentration at half of the fitted maximal effect.

The nature of the assay: qHTS for Inhibitors of human tyrosyl-DNA phosphodiesterase 1 (TDP1): qHTS in cells in absence of CPT. Further: nearly all actives have a fitted effect of over 55% in size. As to conditions: DT40 Tdp1-/- hTDP1 cells, no CPT, ATP luminescence, 48 h; activity change, negative = growth inhibition: at 46.2 µM (top of the series). The gist of the method: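 Growth of hTDP1-complemented DT40 Tdp1-knockout cells is measured by ATP luminescence after at least 48 hr compound exposure at 37 °C, with DMSO substituting for the 20 nM CPT used in the parallel screen.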
On to `Cc1cccc(C(=O)Nc2nnc(Cc3c[nH]c4ccccc34)s2)c1`, for which the Potency entry is “inactive”.
For `CCC(C)NC(=O)c1nn(C)c(=O)c2ccccc12` (stereo not given) the value was “inactive”.
For `O=c1c2c(nc3cc(-c4cccc(Cl)c4)[nH]n13)CCCC2` the value was 20.6 µM (active).
For `Cc1cc(C)c(C#N)c(SCc2ccccc2C(=O)O)n1` the value was “inactive”; for `CCn1cc(CN2CCCC(CNS(=O)(=O)Cc3ccccc3)C2)cn1` (stereo not given), “inactive”; for `Cc1cccc(C)c1NC(=O)CNC(=O)c1ccc2c(c1)OCCO2`, “inactive”.
Turning to `C/C(=N\NS(=O)(=O)c1ccc(Cl)cc1)c1ccc(NC(=O)c2ccco2)cc1`, the Potency entry is “inactive”.
In the case of `O=C(CSc1nnc2ccc(-c3ccncc3)nn12)N1CCCCC1`, the Potency result was “inactive”.
For `COc1ccc(F)c(CN2CCC3(CCC(CNC(=O)c4ccn(C)n4)O3)CC2)c1` (stereo not given) the value was “inactive”; for `CC1=CC(=C(C#N)c2nc3ccccc3s2)C=C(C)N1c1ccc(F)cc1F`, 18.4 µM (active).
For `COc1ccc(C(=S)Nc2ccccc2)cc1` the value was “inactive”; for `COCCCN1C(=O)c2ccc(C(=O)Nc3ccc(OC)cc3OC)cc2C1=O`, “inactive”; for `CCOc1ccc(NC(=O)CN(C)C(=O)Cn2c(=O)cnc3ccccc32)cc1OCC`, “inactive”.
For `O=C(NCC(c1cccnc1)N1CCc2ccccc21)c1cccc(C(F)(F)F)c1` (stereo not given) the value was 14.6 µM (active).
Take `Cc1ccc(OCC(=O)N/N=C\c2ccco2)c(C)c1`: the Potency entry was “inactive”.
For `CCOc1ccc(C(C)=O)cc1COC(=O)CN1C(=O)NC2(CCCC2)C1=O` the value was “inactive”; for `O=C(NC(Cc1ccccc1)C(=O)O)/C(=C\c1ccccc1)NC(=O)c1ccco1` (stereo not given), “inactive”; for `O=Cc1cn(-c2ccccc2)nc1-c1ccccn1`, “inactive”.
Next, `CCOC(=O)[C@H]1CCC[C@@H](NS(=O)(=O)c2ccc(NC(C)=O)cc2)C1`: “inactive”.
As to `CC(=O)c1sc(NC(=O)CCN2C(=O)C3CC=CCC3C2=O)nc1-c1ccccc1` (stereo not given), the Potency entry is “inactive”.
Next, `NC(=O)C1CCN(C(=O)c2ccc(F)c(S(=O)(=O)N3CCOCC3)c2)CC1`: “inactive”.
Next, `C=CCC1(C#N)C(=S)NC(C)=C(C(=O)OCC)C1c1ccccc1` (stereo not given): 29.1 µM (active); `O=C(c1cccc(S(=O)(=O)N2CCCC2)c1)N(Cc1ccco1)C1CCS(=O)(=O)C1` (stereo not given): “inactive”; `CCOc1ccccc1NC(=O)CCS(=O)(=O)c1cccc2nsnc12`: “inactive”.
Next, `CCc1cc2c(NC3CCCC3)ncnc2s1`: 4.61 µM (active); `COc1ccccc1C(=O)c1ccccc1C(=O)c1ccccc1`: 18.4 µM (active); `COc1cccc2c(C)c(C(=O)O)[nH]c12`: “inactive”.
Take `Cc1ccc(S(=O)(=O)N(Cc2ccc(Cl)cc2)c2ccccc2C(=O)NCc2cccnc2)cc1`: the Potency is 23.1 µM (active).
Take `CCNc1nc(-c2cc3ccccc3o2)cs1`: the Potency result was “inactive”.
As for `Cc1c(NC(=S)Nc2ccccc2)c(=O)n(-c2ccccc2)n1C`, the Potency entry was “inactive”.
Next, `CCC(C)(C)NC(=O)C(c1ccc(O)cc1)N(C(=O)Cn1nnc2ccccc21)c1ccc(NC(C)=O)cc1` (stereo not given): “inactive”; `CC(=O)Nc1cccc(-c2ccnc3c2CC(C)(C(=O)NCc2ccccc2)O3)c1` (stereo not given): 0.92 µM (active).
Next, `COc1ccc(CNC(=O)CCC(=O)Nc2nnc(C(C)C)s2)cc1`: “inactive”; `CCOc1ccc(S(=O)(=O)N(CC(=O)NCC(F)(F)F)Cc2ccco2)cc1`: “inactive”.
Next, `CC1CCN(C(=O)c2ccc(CSc3ccc(Cl)cc3)cc2)CC1`: 16.4 µM (active).
For `Cc1cccc(OCCC(=O)Nc2cc(S(=O)(=O)N3CCCCC3)ccc2N2CCOCC2)c1`, the Potency is 20.6 µM (active).
Next, `CN(O)C(=S)c1ccccc1`: 0.164 µM (active); `CCC(NC(=O)C1CCCC1)c1ccc(C)cc1` (stereo not given): “inactive”; `Cc1cc(Nc2ccc(Br)cc2F)n2ncnc2n1`: “inactive”.
For `CN(C)c1ccc(CSc2ccccc2)cc1` the value was “inactive”; for `CCOC(=O)c1ccc(N2C(=O)CC(N(C)Cc3ccccc3)C2=O)cc1` (stereo not given), “inactive”; for `N#Cc1nc(/C=C/c2ccc(F)cc2)oc1NC1CCCCC1`, “inactive”.
Next, `CC(=O)OC1CCC2(O)CC1(C)CCC1C2CC1(C)C` (stereo not given): “inactive”; `O=C(Nc1ncccn1)c1cccs1`: “inactive”; `Cc1cc(C)c2c(c1)c(C)cc1nnc(SCC(=O)NCc3ccco3)n12`: “inactive”.
Consider `O=C(CSc1nc2ccccc2c(=O)n1-c1ccc(F)cc1)NC1CC1`, for which the Potency entry is “inactive”.
In the case of `CCN(CC)S(=O)(=O)c1ccc(N2CC(C(=O)NCc3cccnc3)CC2=O)cc1` (stereo not given), the Potency result was “inactive”.
As to `CCN1CCCC1Cn1cnc2c([nH]c3cc(OC)ccc32)c1=O` (stereo not given), the Potency entry was “inactive”.
`O=C(Nc1ccccc1-c1ccccc1)c1cccs1`: the Potency is 23.1 µM (active).
For `Cc1ccn2cc(C(=O)NC3CCN(Cc4ccccc4)CC3)nc2c1` the value was “inactive”; for `Cc1cc(C)cc(NC(=O)NCc2ccccn2)c1`, “inactive”.
As for `COc1ccc(NC(=O)CCn2ccnc2)c(OC)c1`, the Potency result is “inactive”.
On to `CCCCN(C)Cc1c(C)[nH]c2ccc(Cl)cc2c1=O`, for which the Potency result is “inactive”.
For `COc1cc(NS(=O)(=O)c2ccc(NC(=O)CN3C(=O)c4ccccc4C3=O)cc2)ncn1` the value was “inactive”; for `Cn1c(=O)oc2cc(S(=O)(=O)NCCC(=O)NCc3ccccc3Cl)ccc21`, “inactive”.
As to `O=C(Nc1ccc2oc(-c3ccc4ccccc4c3)nc2c1)c1cccs1`, the Potency was 23.1 µM (active).
For `Cc1csc(=NC(=O)c2ccccc2)n1CCO` the value was “inactive”; for `COc1cc(F)c(C2=CC(=O)CC(C)(C)C2)cc1F`, “inactive”; for `CCOc1cc(C(=O)O)ccc1OCCOc1ccccc1`, “inactive”.
As for `CCOC(=O)c1c(NC(=O)/C=C/c2ccco2)sc(C)c1C`, the Potency entry is “inactive”.
Regarding `COc1ccc(NC(=S)NCCNC(C)=O)cc1`, the Potency entry is “inactive”.
Next, `O=C(Cc1ccc(S(=O)(=O)N2CCOCC2)s1)N1CCN(c2ccc(C(F)(F)F)cc2[N+](=O)[O-])CC1`: 9.2 µM (active).
Next, `CCCCN(C)CCNC(=O)C1CCCN(S(=O)(=O)c2cccc3nsnc23)C1` (stereo not given): “inactive”; `Cc1ccccc1CN1CCN(CC(=O)NCc2ccccn2)C1=O`: “inactive”.
Regarding `CC(C)c1nnc(NC(=O)COC(=O)/C=C/c2ccc([N+](=O)[O-])cc2)s1`, the Potency result is “inactive”.
Next, `CC(C)Cn1cnc2c1c(=O)n(CC(=O)NN)c(=O)n2Cc1ccccc1`: “inactive”; `Cc1ccc(S(=O)(=O)N2CCOCC2)cc1C(=O)OC1CCCCC1=O` (stereo not given): “inactive”; `Cc1ccc(C)c(NC(=O)C(c2ccccc2)N2CCN(CC(=O)NC3CC3)CC2)c1` (stereo not given): “inactive”.
For `CCCn1nnc(NC(=O)COc2ccc(CC)cc2)n1` the value was “inactive”; for `CCOC(=O)NC(=O)CSc1nnc(SCCC(=O)O)s1`, “inactive”.
For `OC(COc1cccc(OCC(O)CN2CCCC2)c1)CN1CCCC1` (stereo not given) the value was “inactive”; for `C/C(=C\C(=O)c1cccnc1)Nc1ccc(C)c(C)c1`, “inactive”; for `C[n+]1cccc(C(=O)O)c1`, “inactive”.
`COCCCNC(=O)CCc1nc2cccnc2n1Cc1ccc(OC)cc1`: the Potency entry is “inactive”.
Next, `O=C(Nc1ccc2c(c1)OCO2)c1ccc(N2C(=O)c3ccccc3C2=O)cc1`: “inactive”.
For `O=C(N[C@@H]1C/C=C\C[C@@H](CC(=O)N(CCO)Cc2ccccc2)C(=O)N[C@H](Cc2ccccc2)COC1=O)OCC1c2ccccc2-c2ccccc21` the value was 4.61 µM (active); for `CCOc1nc(-c2ccc(OC)cc2)ccc1-c1noc(-c2cc(OC)c(OC)c(OC)c2)n1`, 3.66 µM (active).
For the molecule `COc1cccc(NC(=O)CN2CCN(CC(=O)Nc3ccccc3Cl)CC2)c1`, the Potency entry was “inactive”.
For `C#Cc1ccc(NC(=O)C2(C)CCN2C(=O)Cc2ccc(-c3ccccc3)cc2)cc1` (stereo not given) the value was 20.6 µM (active); for `CC(CN1CCCCC1)c1ccccc1` (stereo not given), “inactive”; for `COc1ccc2nc(SCC(=O)Nc3c(C)cc(C)cc3C)[nH]c2c1`, “inactive”.
For `Cc1ccc(OCCOc2cccc(/C=N/NC(N)=O)c2)cc1` the value was “inactive”; for `CC(C)CCN(C(=O)Nc1ccc(Cl)c(Cl)c1)C(C)c1cccs1` (stereo not given), 18.4 µM (active); for `CN1CCN(C(=O)C2C3C=CC(C3)C2C(=O)O)CC1` (stereo not given), “inactive”.
For the molecule `CCNC(=S)NCC`, the Potency result is “inactive”.
Next, `CCOC(=O)c1cc(S(=O)(=O)NCCc2ccc(OC)c(OC)c2)cn1C`: “inactive”; `CCCOc1ccc(C2c3c(oc4cc(C)c(C)cc4c3=O)C(=O)N2CCCN2CCOCC2)cc1` (stereo not given): “inactive”.
For `CCc1c(-c2ccc(F)cc2)ncn1Cc1cccc(-c2ccccc2)c1` the value was 11.6 µM (active); for `COc1cc(OC)cc(-c2nc3ccccc3c(=O)n2NC(=O)c2cccnc2Cl)c1`, “inactive”.
Consider `O=C(Cc1ccc(S(=O)(=O)N2CCOCC2)s1)NCCOc1ccccc1F`, for which the Potency entry was “inactive”.
Next, `O=C(COC(=O)c1c2c(nc3ccccc13)CCCC2)c1ccc(Br)s1`: 7.31 µM (active); `COc1ccc(NC(=O)CN2CCN(S(=O)(=O)c3ccc(F)cc3)CC2)cc1Cl`: “inactive”; `NC(=O)C1CCN(C(=O)c2cccc(NC(=O)c3nsc4ccccc34)c2)CC1`: 16.4 µM (active).
Consider `Cc1cn(C)c(CC(=O)NCc2ccc(Cl)cc2)c1C(=O)O`, for which the Potency entry is “inactive”.
Next, `CS(=O)(=O)N1CCN=C1SCc1ccc(F)cc1`: “inactive”; `CCCS(=O)(=O)N1CCN(C(=O)c2cccs2)CC1`: “inactive”.
For `COc1ccc(-c2csc(NC(=O)c3ccc(N4C(=O)CCC4=O)cc3)n2)cc1OC` the value was “inactive”; for `O=C(CSc1nnc(-c2ccncc2)n1C1CCCCC1)Nc1ccccc1`, “inactive”.
Next, `COc1ccc(C(=O)Nc2ccc(C3(C#N)CCCC3)cc2)cc1OC`: 23.1 µM (active); `O=C(C1CCN(CC2CCCCC2)CC1)N1CCCC1`: “inactive”; `COc1ccc(CCNC(=O)C(=O)NCC2OCCN2S(=O)(=O)c2ccc(F)cc2)cc1OC` (stereo not given): “inactive”.
Regarding `O=C(CNC(=O)c1ccco1)OCC(=O)c1ccccc1`, the Potency entry was “inactive”.
Take `COc1ccc(-n2ncc3c(N4CCCc5ccccc54)ncnc32)cc1`: the Potency entry is “inactive”.
`CC(C)(C)OC(=O)N/N=C/c1cn(-c2ccccc2)nc1-c1cccnc1`: the Potency entry is “inactive”.
For `COc1ccc(N=C(C)c2sc3ccccc3c2O)cc1` the value was “inactive”; for `Nc1nonc1-n1nnc(C(=O)N/N=C\c2ccncc2)c1CN1CCCCC1`, “inactive”; for `COc1ccc2nc(Nc3nc4cc5c(cc4s3)OCCO5)sc2c1`, “inactive”.
Next, `CC(=O)C1C(c2ccc(Cl)cc2)c2c(n[nH]c2C)CC1(C)O` (stereo not given): “inactive”; `CCc1ccc(-c2nn(-c3ccccc3)cc2CSC(=N)N)cc1`: 23.1 µM (active).
On to `CC/S(CC1CC1(Cl)Cl)=N\S(=O)(=O)c1ccc(C)cc1` (stereo not given), for which the Potency result was “inactive”.
